Assay results as given in PubChem BioAssay AID485358 (National Center for Advancing Translational Sciences (NCATS), 2010).
In all, about 340,000 compounds went through this assay and about 1,800 (0.53%) were called active. Only a selection was taken, and actives are over-represented in it overall. Unmarked numbers belong to inactive results.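 Rule for the calls: active = activation over 3 SD above normal in the single-dose calcium agonist read (cut at about 30% in these data); inactive = the rest.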

Target: D(2) dopamine receptor (Homo sapiens) (UniProt P14416)
Experiment: HTS Assay for Allosteric Agonists of the Human D2 Dopamine Receptor: Primary Screen for Agonists; note: 0% is about no effect
Details: HEK293 T-REx D2 cells, calcium flux agonist mode; at 2 µM; stronger effect = higher value
Excerpt: NIH Chemical Genomics Center [NCGC] NIH Molecular Libraries Probe Centers Network [MLPCN] MLPCN Grant: NS064831-01 Assay Submitter (PI): David Sibley Dopamine receptors (DARs) are involved in the etiology and/or therapy of a number of neuropsychiatric and endocrine disorders. For instance, all receptor-based antiparkinsonian drugs work via stimulating the D2 DAR subtype whereas all FDA-approved antipsychotic agents are antagonists of this receptor. […] There are three different types of allosteric modulators that we are seeking, two of which will stimulate or augment receptor signaling, allosteric agonists and potentiators, while the third, allosteric antagonists, will attenuate receptor signaling. The present primary screening assay measures compound agonism by tracking calcium flux in a […], inducible Hek293 Trex D2 cell line.
Freshly passaged cells are plated in 1536 well black, clear bottom plates at a density of 4000 cells/well in 3 ul of complete media containing 1x tetracycline inducer. After an overnight incubation at […] in 5% CO2, cells are loaded with 2 ul of the no wash Calcium Assay Kit (ABD Bioquest) and incubated at room temperature for 30 to 90 minutes. Agonist read: A 10 cycle (1 second/cycle) baseline measurement is taken and then the FDSS online 1536 pintool delivers 23 nl of compound library (as well as dopamine controls) to the plate. The plate is measured for kinetically at 1 cycle/sec for 180 seconds and is considered to be the agonist portion of the assay (eg, compounds which activate a positive calcium response during this portion are flagged as potential agonists). Following the 180 second read, 1 ul of either an EC20 (positive modulation assay) or EC80 (negative modulation assay) is delivered by an onboard pipette head. Measurements are taken kinetically for an additional 180 seconds.

D(2) dopamine receptor (Homo sapiens), sequence (P14416 whole entry, looked up): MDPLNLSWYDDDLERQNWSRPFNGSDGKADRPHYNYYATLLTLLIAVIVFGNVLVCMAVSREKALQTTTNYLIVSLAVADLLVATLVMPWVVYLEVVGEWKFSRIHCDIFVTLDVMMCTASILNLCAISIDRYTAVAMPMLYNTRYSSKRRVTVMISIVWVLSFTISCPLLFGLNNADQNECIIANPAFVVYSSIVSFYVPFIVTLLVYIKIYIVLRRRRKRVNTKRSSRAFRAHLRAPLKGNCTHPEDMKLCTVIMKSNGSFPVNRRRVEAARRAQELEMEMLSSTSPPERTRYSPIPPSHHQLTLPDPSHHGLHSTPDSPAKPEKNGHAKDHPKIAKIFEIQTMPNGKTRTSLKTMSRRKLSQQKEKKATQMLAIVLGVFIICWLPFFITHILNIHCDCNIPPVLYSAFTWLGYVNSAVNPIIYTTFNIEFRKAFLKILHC

Q: For `O=C(/C=C/c1ccccc1)N1CCN(Cc2cc(=O)n3nc(-c4ccccc4F)sc3n2)CC1`, which activation is on record?
A: 0.305%

Q: How did the activation turn out when `CCc1ccc(CN(Cc2ccco2)C(=O)c2ccccc2Cl)cc1` was run?
A: 0.564%

Q: With `CCC(=O)Nc1cccc(C(=O)OCc2cc(=O)n3nc(CC)sc3n2)c1` as the compound, how does the activation read?
A: 3.26%

Q: Which activation does the source give for `CCn1c(=O)c(=O)n(CC)c2cc(N3CCCCC3)c(NC(=O)c3cccc(F)c3)cc21` here?
A: -0.09%

Q: For `CC(C)CCN1CCN(C/C=C/c2ccco2)CC1CCO` (centres undefined), which activation is on record?
A: -3.43%

Q: `Cc1cc(C)cc(NC(=O)CSc2nc3nccnc3c(=O)n2CCc2c[nH]c3ccccc23)c1` was tested. Which activation did it give?
A: 0.038%

Q: With `O=C(NCc1ccccc1Cl)c1ccc2c(=O)n(CC3CCCO3)c(=S)[nH]c2c1` (centres undefined) as the compound, how does the activation read?
A: -2.85%

Q: For `O=C(CNCc1cccs1)Nc1cc(S(=O)(=O)N2CCCC2)ccc1Cl`, which activation is on record?
A: 57.6% (active)

Q: With `CCN(CC)c1ccc(NC(=O)CN2CCN(c3ccccn3)CC2)cc1` as the compound, how does the activation read?
A: 26.5%

Q: For `CC1CCCCN1S(=O)(=O)c1ccc(F)c(C(=O)Nc2ccccc2C(F)(F)F)c1` (centres undefined), which activation is on record?
A: 0.192%

Q: `O=C(C(c1ccccc1)c1ccccc1)N1CCN(CC(O)COc2ccccc2)CC1` (centres undefined) was tested. Which activation did it give?
A: -0.117%

Q: `Cc1cc(C)c(/C=C2\C(=O)Nc3ccccc32)[nH]1` was tested. Which activation did it give?
A: 39.4% (active)

Q: How did the activation turn out when `COc1ccccc1CN1CCC(CNC(=O)c2cnn(-c3cccc(Cl)c3)c2C2CCN(C(=O)OC(C)(C)C)CC2)CC1` was run?
A: 1.52%

Q: How did the activation turn out when `O=C(c1ccco1)N1CCN(C(=S)Nc2cc(F)cc(F)c2)CC1` was run?
A: 0.216%

Q: With `O=C(NCCc1ccc(Cl)cc1)c1ccc2c(c1)N(Cc1ccc(F)cc1)C(=O)CS2` as the compound, how does the activation read?
A: -0.585%

Q: Which activation does the source give for `CCc1ccc(NC(=O)C(C)OC(=O)/C=C/c2cccc([N+](=O)[O-])c2)cc1` (centres undefined) here?
A: -0.67%

Q: Which activation does the source give for `Cn1c(=O)c2sccc2n2c(CCC(=O)NCc3ccccc3Cl)nnc12` here?
A: -0.258%

Q: How did the activation turn out when `CC(C)c1ccc(OCC(O)Cn2cnc3ccccc32)cc1` (centres undefined) was run?
A: 1.03%

Q: For `Cc1ccccc1OCC(=O)Nc1c(C(=O)Nc2ccccc2F)oc2ccccc12`, which activation is on record?
A: -0.888%

Q: How did the activation turn out when `O=C(CCN1CCN(c2ccccc2)CC1)NNC(=S)Nc1ccccc1` was run?
A: 56.1% (active)

Q: How did the activation turn out when `O=C(CN1CCCCCC1)Nc1ccc(S(=O)(=O)N2CCCCC2)cc1` was run?
A: -2.81%

Q: With `CCCn1c2ccccc2c2cnn(CC(=O)N3CCCC(C(=O)OCC)C3)c(=O)c21` (centres undefined) as the compound, how does the activation read?
A: 0.474%

Q: `COc1ccc2c(CN3CCN(S(=O)(=O)c4cccs4)CC3)cc(=O)oc2c1` was tested. Which activation did it give?
A: 1.59%

Q: With `O=C(COc1coc(CN2CCN(c3ccccc3)CC2)cc1=O)Nc1ccccc1F` as the compound, how does the activation read?
A: 45.8% (active)

Q: For `CCCCCc1c(C)nc(N2CCN(Cc3ccc4c(c3)OCO4)CC2)[nH]c1=O`, which activation is on record?
A: 0.0879%

Q: For `Cc1cccc(-n2c(=O)c3c(c4cc(C)ccc4n3C)n(CC(=O)Nc3ccccc3Cl)c2=O)c1`, which activation is on record?
A: 0.838%

Q: With `COc1ccc(-c2nn(CC(=O)Nc3ccccc3F)c3c2cnc2ccc(F)cc23)cc1` as the compound, how does the activation read?
A: 0.341%

Q: How did the activation turn out when `Cc1ccccc1Nc1nc(N)nc(CN2CCN(c3ccccn3)CC2)n1` was run?
A: 38.5% (active)

Q: `COc1cc(C(CC(=O)NCCC(C)C)N2Cc3ccccc3C2=O)cc(OC)c1OC` (centres undefined) was tested. Which activation did it give?
A: 2.01%

Q: For `COc1cc(OC)c(N(C)C(=O)c2cc3c(=O)oc4ccccc4c3s2)cc1Cl`, which activation is on record?
A: 0.129%

Q: Which activation does the source give for `OC(COc1cccc2ccccc12)CN1CCN(c2ccccn2)CC1` (centres undefined) here?
A: 66.3% (active)

Q: For `CCOC(=O)N1CCN(c2c(NCCN3CCN(c4ccccc4F)CC3)c(=O)c2=O)CC1`, which activation is on record?
A: 10.4%

Q: How did the activation turn out when `Cc1ccccc1NC(=O)c1cc2c([nH]c1=O)CC(C)(C)CC2=O` was run?
A: 0.0984%

Q: For `CC(C)c1ccc(OCC(O)CN2CCN(c3ccccn3)CC2)cc1` (centres undefined), which activation is on record?
A: 66.2% (active)

Q: Which activation does the source give for `Cc1cc(F)ccc1NC1(c2ccccc2)C(=O)c2ccccc2C1=O` here?
A: -1.91%

Q: How did the activation turn out when `O=C(CN1CCN(c2ccccn2)CC1)NC1CCCCC1` was run?
A: 67.6% (active)

Q: For `Cc1n[nH]c(C)c1S(=O)(=O)N1CCCC(C(=O)NCC2COc3ccccc3O2)C1` (centres undefined), which activation is on record?
A: 57.1% (active)

Q: `COc1cccc(CNC(=O)C(=O)NCC(c2cccs2)S(=O)(=O)c2ccccc2)c1` (centres undefined) was tested. Which activation did it give?
A: 17.6%

Q: Which activation does the source give for `CCOC(=O)C1CCCN(C(=O)c2ccc3c(c2)sc2nc(-c4ccc(CC)cc4)cn23)C1` (centres undefined) here?
A: 4.91%

Q: With `CCOc1cccc(CC(=O)N2CCc3c([nH]c4ccccc34)C2c2ccc(F)cc2)c1OCC` (centres undefined) as the compound, how does the activation read?
A: -0.484%

Q: How did the activation turn out when `c1cnc(N2CCN(c3ccc4ccccc4n3)CC2)nc1` was run?
A: 0.566%

Q: Which activation does the source give for `CS(=O)(=O)N1CCC(C(=O)N2CCN(c3ccccc3)CC2)CC1` here?
A: 6.31%

Q: For `Cc1ccccc1CNC(=O)C(=O)NCC(c1cccs1)S(=O)(=O)c1cccs1` (centres undefined), which activation is on record?
A: 0.367%

Q: With `CN1c2ccc(Cl)cc2-c2nc(SCC(=O)Nc3cc(F)ccc3F)ncc2S1(=O)=O` as the compound, how does the activation read?
A: 0.0638%
